Measurements as given in PubChem BioAssay.
A number with no mark means an inactive call. Calls of active or inactive are those of the source. Cut-off read from the data, not from the text of the source: active = inhibition above about 25%; inactive = the rest.

Experiment: VP16 transactivation inhibitors, counter-screen for SRC1 inhibitor project, cell-based, luminescence, high throughput (AID 588824)
Details: cell-based VP16 transactivation luciferase luminescence; at 3.6 µM; stronger effect = higher value

| Compound | inhibition |
| --- | --- |
| CCOP(=O)(OCC)C(NC(=O)c1cccs1)c1ccccc1 (stereo not given) | -3.21% |
| c1cncc(CNC2CCCc3ccccc32)c1 (stereo not given) | -8.78% |
| CC1CCN(C(=O)c2scc3c2OCCO3)CC1 | 8.58% |
| CCN(CC)S(=O)(=O)c1ccc(N2CCOCC2)c(NC(=O)c2cc(-c3ccccn3)nc3ccccc23)c1 | -1.24% |
| Cn1ncc(Cl)c1C(=O)NCc1cc(C(C)(C)C)n[nH]1 | -4.25% |
| CN(C)C(=O)c1cccc(-c2cnc3cccnn23)c1 | 7.53% |
| COc1ccc(-n2c(NNC(C)=O)nc3sc4c(c3c2=O)CCCC4)cc1 | 31.6% (active) |
| CSc1ccc(CN2CCN(C(=O)CC(C)C)CC2)cc1 | -2.54% |
| COc1ccc(CCN(C)C(=O)c2cc(S(=O)(=O)N3CCCCC3)ccc2Cl)cc1OC | 8.04% |
| CC(Oc1ccc(F)cc1)C(=O)Nc1cc(S(=O)(=O)N2CCCCC2)ccc1N1CCOCC1 (stereo not given) | 6% |
| COc1ccc(-c2nc(N3CCOCC3)nc3n[nH]c(N)c23)cc1 | 17.9% |
| CCOC(=O)N1CCC(N(CCN(C)C)C(=S)Nc2ccccc2OCC)CC1 | 4.03% |
| CC1(C)Cc2nc(N)c(=O)sc2C1 | 5.55% |
| Cc1ccc(OCCN2CCN(C(=O)CCC(=O)Nc3nnc(CC(C)C)s3)CC2)cc1 | 11.8% |
| Cc1c(C(=O)NCC2COc3ccccc3O2)oc2ccc(S(=O)(=O)N3CCOCC3)cc12 (stereo not given) | 15.8% |
| O=C(CNC(=O)Cc1ccccc1)N=Nc1c(O)n(Cc2ccc3c(c2)OCO3)c2ccccc12 | 3.04% |
| O=C(NCCc1ccc(F)cc1)C(=O)NCC1CCCN1S(=O)(=O)c1ccccc1 (stereo not given) | -2.18% |
| COc1ccc(CCNC(=O)[C@H](CCSC)NC(=O)N2CCn3c2nc2ccccc23)cc1OC | -3.22% |
| COc1cccc(C2=CC(=O)CC(C)(C)C2)c1 | 14.3% |
| Cc1sc2ncn3ncnc3c2c1C | 27.7% (active) |

| Compound | inhibition |
| --- | --- |
| O=C(OCC(=O)N1CCN(S(=O)(=O)c2ccc(Cl)cc2)CC1)c1cccc(OC(F)F)c1 | -5.85% |
| COc1ccccc1NC(=O)c1cc(S(=O)(=O)NC2CCCC2)ccc1F | 5.69% |
| CCOc1ccc(NC(=O)CN(C)C(=O)C2CCN(c3ncnc4sc(C)c(C)c34)CC2)cc1OCC | 3.14% |
| Cc1ccc(S(=O)(=O)N(C)c2ccc(C(=O)Nc3ccccc3C(=O)N3CCOCC3)cc2)cc1 | -3.41% |
| O=C(COC(=O)c1c(Cl)cccc1Cl)Nc1cc(Cl)ccc1Oc1ccccc1 | 4.43% |
| CC(C)=CCCC(C)CN1CCC(n2nccc2NC(=O)c2ccccc2)CC1 (stereo not given) | -14.3% |
| Cc1cccc(NC(=O)CSCC(=O)N2CCCc3ccccc32)c1 | -4.48% |
| Cc1cn(Cc2ccccc2Cn2cc(C)c(=O)[nH]c2=O)c(=O)[nH]c1=O | -5.61% |
| COc1ccc(-n2c(SC(C)C(=O)Nc3ncc(Cl)cc3Cl)nc3ccccc32)cc1 (stereo not given) | 79.4% (active) |
| CCOc1ccc(-c2[nH]ncc2-c2ccc(Cl)cc2)c(O)c1 | 3.27% |
| c1ccc2c(c1)CCN(c1nc3cc4c(cc3s1)OCCO4)C2 | 2.93% |
| CCOc1cccc(C(=O)Nc2nc(-c3ccc(S(=O)(=O)N4CCOCC4)cc3)cs2)c1 | -6.23% |
| O=C1c2cccc(OCc3ccc(F)cc3)c2CCN1Cc1ccccc1 | 13.6% |
| COc1ccc(CCN(C)C(=O)CSc2nnc(C3CC3)n2N)cc1OC | 12.5% |
| COC(=O)C(C)NC(=O)C12CC3CC(C1)CC(c1ccc(C)cc1)(C3)C2 (stereo not given) | 4.73% |
| COc1ccc(S(=O)(=O)N2CCOC23CCN(S(=O)(=O)c2ccc(Cl)cc2)CC3)cc1 | -6.07% |
| COc1cccc(OCCn2cc(C(C)=O)c3ccccc32)c1 | 30.8% (active) |
| O=C(NC(=S)NCC1CCCO1)c1ccccc1[N+](=O)[O-] (stereo not given) | -12% |
| COc1ccc(CCNc2c3ccccc3nc3ccccc23)cc1OC | 26.2% (active) |
| O=C(CN1C(=O)CCC1=O)Nc1ccc(S(=O)(=O)N2CCOCC2)cc1 | 4.05% |
